According to the supplement of paper PMC8728848:
Only a selection was taken, and the strongest signals are over-represented in it overall.

B1: pullulanase (Streptococcus pyogenes), Q8KLP1 (protein)
chain: MKKKVNQGSKRYQYLLKKWGIGFVIAATGTVMLGCIPSILTHQVAAKTIVGLARDEAQQGDGNAKSGDGFQSSSKEAKPVLDSSSANPASIAEHHLRMHFKTLPAGESLGSLGLWVWGDVDQPSKDWPNGAITMTKAKKDDYGYYLDVPLAAKHRQQVSYLINNKAGENLSKDQHIPLLTPKMNEVWIDENYHAHAYRPLKKGYLRINYHNQSGHYDNLAVWTFKDVKTPTTDWPNGLDLSHKGPYGAYVDVPLKEGANEIGFLILDKSKTGDAIKVQPKDYLFKELDNHTQVFVKDTDPKVYNNPYYIDQVSLKGAEQTTPNEIKAIFTTLDGLDEDAVKQNIKITDKAGKTVAIDELTLDKDKSVMTLKGDFKAQGAVYTVTFGEVSQVARQSWQLKDKLYAYDGELGATLAKDGSVDLALWSPSADSVKVVVYDKQDQTKVVGQADLTKSDKGVWRAHLTSDSVKGISDYTGYYYLYEITRGQEKVMVLDPYAKSLAAWNDATATDDIKTAKAAFIDPSKLGPTGLDFAKINNFKKREDAIIYEAHVRDFTSDKALEGKLTHPFGTFSAFVEQLDYLKDLGVTHVQLLPVLSYFYANELDKTRSTAYTSSDNNYNWGYDPQHYFALSGMYSANPNDPALRIAELKNLVNEIHKRGMGVIFDVVYNHTARTYLFEDLEPNYYHFMNADGTARESFGGGRLGTTHAMSRRILVDSITYLTREFKVDGFRFDMMGDHDAAAIEQAFKAAKAINPNTIMIGEGWRTYQGDEGKKEIAADQDWMKATNTVGVFSDDIRNTLKSGFPNEGTAAFITGGAKNLEGLFKTIKAQPSNFEADAPGDVVQYIAAHDNLTLHDVIAKSINKDPKVAEEEIHKRIRLGNTMILTAQGTAFIHSGQEYGRTKQLLNPDYKTKVSDDKVPNKATLIDAVAQYPYFIHDSYDSSDAVNHFDWAKATDSIAHPISNQTKAYTQGLIALRRSTDAFTKATKAEVDRDVTLITQAGQDGIQQEDLIMGYQTVASNGDRYAVFVNADNKTRKVVLPQAYRYLLGAQVLADAEQVGVTAIAKPKGVQFTKEGLTIDGLTALVLKVSSKTANPSQQKSQTDNHQTKTPDGSKDLDKSLMTRPKRAKTNQKLPKTGEAPSKGLLAAGVALLLLAISLLMKRQKD
B2: Epa1-NP-mutant-D229G (Candida glabrata), Q6VBJ0 (protein)
chain: MILNPALFLNKCVCIYTTLILLLLTNGGYATSSNDISLASKDPTTFPLGCSPDITTPKKGLSMELYSYDFRKKGSYPCWDAAYLDPNYPRTGYKSHRLLAKVDGVTGNINFYYHATKGCTPQLGHLPASYNYPKPLTMTNFTMLLYGYFRPKVTGFHTFTISADDLLFVNFGAGNAFDCCRRDSSADHFGNYQAYAIWGSKTAKDELTVHLDAGVYYPIRLFYNNREYGGALSFTFKTESNENTVSDFSEYFFSLDDTEEGCPGLISYDSSCASVKTSKIIGIDYHTETPNENLVPITKTIYHLGIPCTGTTTTPLCGSGFYDPLANKCVTINTSSTSSVTKTTSHTTSKEVSFHSSISSQKTLIPKSIPSPYGPIKSQSIPTEMETSSEISSSEYAFSDVISTPSHSPYTKKHSSLNSSSYTSTVIHSLTSYSISQGIFSTSLSEQNITSKSSTDKFSTATSMSNNITQSSIIISQFSTNNENYTTTSMHTSSDKISTETLNNSISTTTSILFSNSSTILKNNTTIISSDKDTHYHPVNPTIVCSTNKTEIICASITQPSISNSNNHWSSSVLKFNSTTVRSTLPSSAGSNETSINVPFSSSTESNTSTSSTSTSNSKMVRSTLPSSAGSNETSISVPFSSSTESNTSTSSTSTSNSKMVRSTLPSSAGSNETSINVPFSSSTESNTSTSSTSTSNSKTVRSTPFSSAGIIMTSLSQRNNKSASSYASSNSKCYNTADSCRKVHSTPSYLLTSSYTSEGVDYDCSLVSTKLKINDTNCVNNKHTTKSCLKTSVTTTIPTLEIKTARKSSSNTIGLHSYPTSSPNKSISSAPIIGYISSFKTIKTASPSYQTSDLTTITTITSLNNPGSTAVENTHESNDKSRKTSSNDISSKHSVIKETKDAVESSNKSHQTNTLKCSSIIIASSSHNSYESLGGTTLTLTLSKVYSPQNNDTLPFLEISEVNPSRTVLPESSKMMQYLTSTEERNKTARNTIATNIVSISTFHFEGEGNAIRMGYTQLLLMLIGIIVMNIGT

Assays:
Experiment in all cases: glycan array binding signal (z-score within array); higher = stronger binding
[1] = target: Fuc(a1-2)Gal(b1-3)GlcNAc(b1-2)Man(a1-3)[Fuc(a1-2)Gal(b1-3)GlcNAc(b1-2)Man(a1-6)]Man(b1-4)GlcNAc(b1-4)[Fuc(a1-6)]GlcNAc; details: glycan notation: IUPAC condensed, linker removed
In short: (§1)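 Glycan array binding is given as a within-array Z-score, which can be read as non-binding when negative. The arrays, 3228 of them, came from the Consortium for Functional Glycomics database and were retained only where the protein sequence was available. Z-scores were averaged across arrays of the same protein sequence at different concentrations or buffers and across linkers.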

[2] = target: Fuc(a1-2)Gal(b1-3)[Fuc(a1-4)]GlcNAc(b1-3)[Fuc(a1-3)[Gal(b1-4)]GlcNAc(b1-6)]Gal(b1-4)Glc; details: glycan notation: IUPAC condensed, linker removed
In short: as §1

[3] = target: Fuc(a1-2)Gal(b1-3)[Fuc(a1-4)]GlcNAc(b1-3)[Gal(b1-4)GlcNAc(b1-6)]Gal(b1-4)Glc; details: glycan notation: IUPAC condensed, linker removed
In short: as §1

[4] = target: Fuc(a1-2)Gal(b1-4)[Fuc(a1-3)]GlcNAc(b1-3)GalNAc; details: glycan notation: IUPAC condensed, linker removed
In short: as §1

[5] = target: Fuc(a1-2)[Gal(a1-3)]Gal(b1-4)Glc; details: glycan notation: IUPAC condensed, linker removed
In short: as §1

[6] = target: Fuc(a1-2)[Gal(a1-3)]Gal(b1-4)GlcNAc(b1-3)GalNAc; details: glycan notation: IUPAC condensed, linker removed
In short: as §1

[7] = target: Fuc(a1-2)[GalNAc(a1-3)]Gal; details: glycan notation: IUPAC condensed, linker removed
In short: as §1

[8] = target: Fuc(a1-2)[GalNAc(a1-3)]Gal(b1-3)GlcNAc(b1-3)GalNAc; details: glycan notation: IUPAC condensed, linker removed
In short: as §1

[9] = target: Fuc(a1-2)[GalNAc(a1-3)]Gal(b1-4)[Fuc(a1-3)]GlcNAc; details: glycan notation: IUPAC condensed, linker removed
In short: as §1

[10] = target: Fuc(a1-2)[GalNAc(a1-3)]Gal(b1-4)[Fuc(a1-3)]GlcNAc(b1-3)GalNAc; details: glycan notation: IUPAC condensed, linker removed
In short: as §1

[11] = target: Fuc(a1-2)[GalNAc(b1-3)]Gal; details: glycan notation: IUPAC condensed, linker removed
In short: as §1

[12] = target: Fuc(a1-3)[Gal(b1-4)]Glc6S; details: glycan notation: IUPAC condensed, linker removed
In short: as §1

[13] = target: Fuc(a1-3)[Gal(b1-4)]GlcNAc(b1-3)GalNAc; details: glycan notation: IUPAC condensed, linker removed
In short: as §1

[14] = target: Gal(b1-3)[Fuc(a1-4)]GlcNAc(b1-2)Man(a1-3)[Gal(b1-3)[Fuc(a1-4)]GlcNAc(b1-2)Man(a1-6)]Man(b1-4)GlcNAc(b1-4)GlcNAc; details: glycan notation: IUPAC condensed, linker removed
In short: as §1

[15] = target: Gal(b1-3)[Fuc(a1-4)]GlcNAc(b1-2)Man(a1-3)[Gal(b1-3)[Fuc(a1-4)]GlcNAc(b1-2)Man(a1-6)]Man(b1-4)GlcNAc(b1-4)[Fuc(a1-6)]GlcNAc; details: glycan notation: IUPAC condensed, linker removed
In short: as §1

[16] = target: Gal(b1-4)Glc6S; details: glycan notation: IUPAC condensed, linker removed
In short: as §1

[17] = target: Gal(b1-4)GlcNAc(b1-2)[Gal(b1-4)GlcNAc(b1-4)]Man(a1-3)[GlcNAc(b1-4)][Gal(b1-4)GlcNAc(b1-2)Man(a1-6)]Man(b1-4)GlcNAc(b1-4)GlcNAc; details: glycan notation: IUPAC condensed, linker removed
In short: as §1

[18] = target: Gal(b1-4)GlcNAc(b1-3)Gal(b1-4)[Fuc(a1-3)GlcNAc(b1-6)]Gal(b1-4)Glc; details: glycan notation: IUPAC condensed, linker removed
In short: as §1

[19] = target: Gal3S6S(b1-4)GlcNAc6S; details: glycan notation: IUPAC condensed, linker removed
In short: as §1

[20] = target: GalNAc(a1-3)GalNAc(b1-3)Gal(a1-4)Gal(b1-4)Glc; details: glycan notation: IUPAC condensed, linker removed
In short: as §1

[21] = target: GalNAc(b1-6)GalNAc; details: glycan notation: IUPAC condensed, linker removed
In short: as §1

[22] = target: Glc(a1-6)Glc(a1-6)Glc; details: glycan notation: IUPAC condensed, linker removed
In short: as §1

[23] = target: GlcA(b1-3)GlcNAc; details: glycan notation: IUPAC condensed, linker removed
In short: as §1

[24] = target: GlcNAc(a1-4)Gal(b1-4)GlcNAc(b1-3)Gal(b1-4)GlcNAc(b1-3)Gal(b1-4)GlcNAc; details: glycan notation: IUPAC condensed, linker removed
In short: as §1

[25] = target: GlcNAc(b1-2)Man(a1-3)[GlcNAc(b1-2)Man(a1-6)]Man(b1-4)GlcNAc(b1-4)GlcNAc; details: glycan notation: IUPAC condensed, linker removed
In short: as §1

[26] = target: GlcNAc(b1-3)Gal(b1-4)GlcNAc(b1-3)Gal(b1-4)GlcNAc; details: glycan notation: IUPAC condensed, linker removed
In short: as §1

[27] = target: GlcNAc(b1-3)GalNAc; details: glycan notation: IUPAC condensed, linker removed
In short: as §1

[28] = target: GlcNAc(b1-3)[GlcNAc(b1-4)][GlcNAc(b1-6)]GlcNAc; details: glycan notation: IUPAC condensed, linker removed
In short: as §1

[29] = target: Kdn(a2-3)Gal(b1-3)GlcNAc; details: glycan notation: IUPAC condensed, linker removed
In short: as §1

[30] = target: Man(a1-2)Man(a1-3)[Man(a1-2)Man(a1-6)]Man(a1-6)[Man(a1-2)Man(a1-2)Man(a1-3)]Man; details: glycan notation: IUPAC condensed, linker removed
In short: as §1

[31] = target: Man(b1-4)GlcNAc; details: glycan notation: IUPAC condensed, linker removed
In short: as §1

[32] = target: Neu5Ac(a2-3)Gal(b1-4)[Fuc(a1-3)]GlcNAc(b1-3)GalNAc; details: glycan notation: IUPAC condensed, linker removed
In short: as §1

[33] = target: Neu5Ac(a2-3)[GalNAc(b1-4)]Gal(b1-4)GlcNAc; details: glycan notation: IUPAC condensed, linker removed
In short: as §1

[34] = target: Neu5Ac(a2-6)Gal(b1-4)GlcNAc; details: glycan notation: IUPAC condensed, linker removed
In short: as §1

[35] = target: Neu5Ac(a2-8)Neu5Ac(a2-8)Neu5Ac; details: glycan notation: IUPAC condensed, linker removed
In short: as §1

[36] = target: Neu5Ac(a2-8)Neu5Ac(a2-3)[Gal(b1-3)GalNAc(b1-4)]Gal(b1-4)Glc; details: glycan notation: IUPAC condensed, linker removed; mutation: D229G
In short: as §1

[37] = target: Neu5Ac(a2-8)Neu5Ac(a2-8)Neu5Ac(a2-3)[GalNAc(b1-4)]Gal(b1-4)Glc; details: glycan notation: IUPAC condensed, linker removed; mutation: D229G
In short: as §1

[38] = target: Neu5Gc(a2-6)GalNAc; details: glycan notation: IUPAC condensed, linker removed; mutation: D229G
In short: as §1

Binder	glycan array binding signal (z-score) [1]	glycan array binding signal (z-score) [2]	glycan array binding signal (z-score) [3]	glycan array binding signal (z-score) [4]	glycan array binding signal (z-score) [5]	glycan array binding signal (z-score) [6]	glycan array binding signal (z-score) [7]	glycan array binding signal (z-score) [8]	glycan array binding signal (z-score) [9]	glycan array binding signal (z-score) [10]	glycan array binding signal (z-score) [11]	glycan array binding signal (z-score) [12]	glycan array binding signal (z-score) [13]	glycan array binding signal (z-score) [14]	glycan array binding signal (z-score) [15]	glycan array binding signal (z-score) [16]	glycan array binding signal (z-score) [17]	glycan array binding signal (z-score) [18]	glycan array binding signal (z-score) [19]	glycan array binding signal (z-score) [20]	glycan array binding signal (z-score) [21]	glycan array binding signal (z-score) [22]	glycan array binding signal (z-score) [23]	glycan array binding signal (z-score) [24]	glycan array binding signal (z-score) [25]	glycan array binding signal (z-score) [26]	glycan array binding signal (z-score) [27]	glycan array binding signal (z-score) [28]	glycan array binding signal (z-score) [29]	glycan array binding signal (z-score) [30]	glycan array binding signal (z-score) [31]	glycan array binding signal (z-score) [32]	glycan array binding signal (z-score) [33]	glycan array binding signal (z-score) [34]	glycan array binding signal (z-score) [35]	glycan array binding signal (z-score) [36]	glycan array binding signal (z-score) [37]	glycan array binding signal (z-score) [38]
B1	1.26	4.09	-1.13	3.14	-0.403	-0.009	-0.236	2.51	-0.025	1.05	-0.628	-0.252	0.189	6.24	2.86	-0.375	0.829	-0.926	-0.367	-1.28	-0.145	2.49	2.61	0.594	-0.014	-1.14	0.154	-0.834	-0.039	0.204	0.398	2.87	-0.879	2.52	-0.738			
B2																																				0.215	-0.436	-0.701
